{
  "source": "PubChem BioAssay (NCI)",
  "note": "About 79,000 compounds went through this panel and 15% of them were active in at least one assay; those are over-represented in the sample as a whole. Active and inactive are the calls of the source. Cut-off read from the data, not from the text of the source: active = growth inhibition above about 70%; inactive = the rest.",
  "data": [
    {"assay": "NCI Yeast Anticancer Drug Screen. Data for the mlh1 rad18 strain (AID 175)", "settings": "S. cerevisiae mlh1 rad18 strain growth inhibition; at 50.0 µM (retest, dose inferred, filed as 5.0); stronger effect = higher value", "outline": "(§1)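 Compound-treated yeast growth, normalised to vehicle controls. Strain bears defined DNA repair mutations.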", "values": [
      {"smiles": "CCCCCCCCCCCCOP(=O)(N1CC1(C)C)N1CC1(C)C", "note": "(stereo unspecified)", "growth inhibition": "87% (active)"},
      {"smiles": "Cc1cccc(/C=N/NC(=S)Nc2ccc(Cl)cc2)n1", "growth inhibition": "98% (active)"},
      {"smiles": "CN1CCCCC1c1cc2c3ccccc3ccn2c1-c1ccccc1", "note": "(stereo unspecified)", "growth inhibition": "92% (active)"},
      {"smiles": "CN(Cc1ccccc1)CC(O)c1cc(-c2ccc(Cl)cc2)nc2ccccc12", "note": "(stereo unspecified)", "growth inhibition": "99% (active)"},
      {"smiles": "OC1CCN(c2c3ccccc3nc3ccccc23)CC1", "growth inhibition": "81% (active)"},
      {"smiles": "CCC1=C(c2ccc(OC(C)=O)cc2)Cc2cc(OC(C)=O)ccc21", "growth inhibition": "84% (active)"},
      {"smiles": "Cc1cccc(C)c1NC(=O)CSC(N)=O", "growth inhibition": "26% (inactive)"},
      {"smiles": "c1ccc([B-](c2ccccc2)(c2ccccc2)c2ccccc2)cc1", "growth inhibition": "-2% (inactive)"},
      {"smiles": "[Fe+2].c1cc[cH-]c1.c1ccc(-c2ccc[cH-]2)cc1", "growth inhibition": "24% (inactive)"},
      {"smiles": "O=C(CC1(O)CCCCC1)OC1CCCC1", "growth inhibition": "10% (inactive)"},
      {"smiles": "OC1(c2ccccc2)c2ccccc2Sc2ccccc21", "growth inhibition": "97% (active)"},
      {"smiles": "CC(CN(C)C)C(=O)/C=C/c1ccc(C(C)C)cc1", "note": "(stereo unspecified)", "growth inhibition": "94% (active)"},
      {"smiles": "CSc1cccc(N2C(=O)C=CC2=O)c1", "growth inhibition": "45% (inactive)"},
      {"smiles": "O=c1c2ccccc2nc(-c2ccccc2)n1NC(=S)Nc1ccc(Cl)cc1[N+](=O)[O-]", "growth inhibition": "10% (inactive)"},
      {"smiles": "COc1ccc(OC(C)=O)c2c1CCC=CC2=O", "growth inhibition": "95% (active)"},
      {"smiles": "CC(=O)Nc1ccc2c(c1)Cc1cccc(F)c1-2", "growth inhibition": "1% (inactive)"},
      {"smiles": "CCC(c1ccc(O)cc1)C(O)(CC)c1ccc(O)cc1", "note": "(stereo unspecified)", "growth inhibition": "-8% (inactive)"},
      {"smiles": "Cn1c(-c2ccccc2)c(CCNC(=O)C2CCC2)c2ccccc21", "growth inhibition": "18% (inactive)"},
      {"smiles": "FC(F)(F)c1ccccc1NC(=S)SCc1ccco1", "growth inhibition": "57% (inactive)"},
      {"smiles": "O=[N+]([O-])C1=Cc2cc(Cl)ccc2OC1c1cccc2ccccc12", "note": "(stereo unspecified)", "growth inhibition": "87% (active)"},
      {"smiles": "NC(=O)c1c(Cl)nc2n1CCS2", "growth inhibition": "1% (inactive)"},
      {"smiles": "CCCCCC(C)C1=NC(C)(C)CC(C)O1", "note": "(stereo unspecified)", "growth inhibition": "-116% (inactive)"},
      {"smiles": "CCCCCCCCCCCCCCCCN(C)c1ccc(S(=O)(=O)O)cc1[N+](=O)[O-]", "growth inhibition": "73% (active)"},
      {"smiles": "O=C(c1cccnc1)N(C1CCCCC1)C1CCCCC1", "growth inhibition": "6% (inactive)"}
    ]},
    {"assay": "NCI Yeast Anticancer Drug Screen. Data for the mlh1 rad18 strain (AID 175)", "settings": "S. cerevisiae mlh1 rad18 strain growth inhibition; at 50.0 µM; stronger effect = higher value", "outline": "as §1", "values": [
      {"smiles": "Cc1ccc(/C=C2\\CCCC(CN3CCCCC3)C2=O)cc1", "note": "(stereo unspecified)", "growth inhibition": "90% (active)"},
      {"smiles": "Oc1ccc(CCCCCc2ccc(O)cc2)cc1", "growth inhibition": "99.5% (active)"},
      {"smiles": "COC(=O)c1ccccc1CC(Cc1ccc2c(c1)CCC2)C(=O)OC", "note": "(stereo unspecified)", "growth inhibition": "4.25% (inactive)"},
      {"smiles": "CN=C1NS(=O)(=O)c2ccccc21", "growth inhibition": "-2.4% (inactive)"},
      {"smiles": "CCCCC/C(=C/C=C/c1ccc(Cl)cc1)CN(C)C", "growth inhibition": "99.7% (active)"},
      {"smiles": "O=S(=O)(O)c1ccc2c(c1)C1C(C3C2C2(Cl)C(Cl)=C(Cl)C3(Cl)C2(Cl)Cl)C2(Cl)C(Cl)=C(Cl)C1(Cl)C2(Cl)Cl", "note": "(stereo unspecified)", "growth inhibition": "84.4% (active)"},
      {"smiles": "Cc1ccc(S(=O)(=O)N/N=C/c2oc(-c3cccc([N+](=O)[O-])c3)c(-c3cccc([N+](=O)[O-])c3)c2[N+](=O)[O-])cc1", "growth inhibition": "89.7% (active)"},
      {"smiles": "CCN(CC)C(C)(C)C(=O)/C=C/c1ccc(Cl)cc1", "growth inhibition": "19.7% (inactive)"},
      {"smiles": "Fc1ccc(NC(=S)SCc2ccc(Cl)c(Cl)c2)c(F)c1", "growth inhibition": "99% (active)"},
      {"smiles": "CC[C@@]1(OP(=O)(O)O)C(=O)OCc2c1cc1n(c2=O)Cc2cc3ccccc3nc2-1", "growth inhibition": "74.2% (active)"},
      {"smiles": "CC(C)C1=CC2=CCC3C(C)(C(=O)O)CCCC3(C)C2CC1", "note": "(stereo unspecified) (tested in a mixture with another compound)", "growth inhibition": "88.8% (active)"},
      {"smiles": "C=CCSc1nc2ccccc2c(=O)n1Cc1ccco1", "growth inhibition": "46.5% (inactive)"},
      {"smiles": "COC(=O)c1c(C)cccc1C1CN=NC12Cc1ccc(C)c(C)c1C2=O", "note": "(stereo unspecified)", "growth inhibition": "72.8% (active)"},
      {"smiles": "CC(=O)N=C1N(/C=C2\\C(=O)Oc3ccccc3C2=O)C(=O)/C(=C/c2cccc(Cl)c2Cl)N1C", "growth inhibition": "-22.4% (inactive)"},
      {"smiles": "O=C1NC(CSSCC2NC(=O)N(c3ccccc3)C2=O)C(=O)N1c1ccccc1", "note": "(stereo unspecified)", "growth inhibition": "95.2% (active)"},
      {"smiles": "CCCCCCCCCCCCOP(=O)(N1CC1(C)C)N1CC1(C)C", "note": "(stereo unspecified)", "growth inhibition": "80.5% (active)"},
      {"smiles": "Cc1cccc(/C=N/NC(=S)Nc2ccc(Cl)cc2)n1", "growth inhibition": "88.8% (active)"},
      {"smiles": "CN1CCCCC1c1cc2c3ccccc3ccn2c1-c1ccccc1", "note": "(stereo unspecified)", "growth inhibition": "98.5% (active)"},
      {"smiles": "CN(Cc1ccccc1)CC(O)c1cc(-c2ccc(Cl)cc2)nc2ccccc12", "note": "(stereo unspecified)", "growth inhibition": "98.3% (active)"},
      {"smiles": "OC1CCN(c2c3ccccc3nc3ccccc23)CC1", "growth inhibition": "15% (inactive)"},
      {"smiles": "CCC1=C(c2ccc(OC(C)=O)cc2)Cc2cc(OC(C)=O)ccc21", "growth inhibition": "4.55% (inactive)"},
      {"smiles": "Cc1cccc(C)c1NC(=O)CSC(N)=O", "growth inhibition": "73.2% (active)"}
    ]}
  ]
}
